# Reference: PubChem BioAssay (EPA / NIEHS)
# Results filed as inconclusive are left out. Activity calls are given as the source filed them. How the source made its calls: active means hit-call score of the fitted dose curve at least 0.9, where 1 is the maximum; inconclusive means response in the unintended direction; inactive means score below 0.9.
# Columns and labels:
# [1] = biological target: human Phosphoinositide 3-kinase alpha (PI3Ka), PIK3CA (gene 5290) (UniProt P42336); test: NVS_ENZ_hPI3Ka: NovaScreen (NVS) Enzymatic Assay for human Phosphoinositide 3-kinase alpha (PI3Ka) (AID 2283196)
# Chain of human Phosphoinositide 3-kinase alpha (PI3Ka), PIK3CA (gene 5290) (P42336 whole entry, looked up): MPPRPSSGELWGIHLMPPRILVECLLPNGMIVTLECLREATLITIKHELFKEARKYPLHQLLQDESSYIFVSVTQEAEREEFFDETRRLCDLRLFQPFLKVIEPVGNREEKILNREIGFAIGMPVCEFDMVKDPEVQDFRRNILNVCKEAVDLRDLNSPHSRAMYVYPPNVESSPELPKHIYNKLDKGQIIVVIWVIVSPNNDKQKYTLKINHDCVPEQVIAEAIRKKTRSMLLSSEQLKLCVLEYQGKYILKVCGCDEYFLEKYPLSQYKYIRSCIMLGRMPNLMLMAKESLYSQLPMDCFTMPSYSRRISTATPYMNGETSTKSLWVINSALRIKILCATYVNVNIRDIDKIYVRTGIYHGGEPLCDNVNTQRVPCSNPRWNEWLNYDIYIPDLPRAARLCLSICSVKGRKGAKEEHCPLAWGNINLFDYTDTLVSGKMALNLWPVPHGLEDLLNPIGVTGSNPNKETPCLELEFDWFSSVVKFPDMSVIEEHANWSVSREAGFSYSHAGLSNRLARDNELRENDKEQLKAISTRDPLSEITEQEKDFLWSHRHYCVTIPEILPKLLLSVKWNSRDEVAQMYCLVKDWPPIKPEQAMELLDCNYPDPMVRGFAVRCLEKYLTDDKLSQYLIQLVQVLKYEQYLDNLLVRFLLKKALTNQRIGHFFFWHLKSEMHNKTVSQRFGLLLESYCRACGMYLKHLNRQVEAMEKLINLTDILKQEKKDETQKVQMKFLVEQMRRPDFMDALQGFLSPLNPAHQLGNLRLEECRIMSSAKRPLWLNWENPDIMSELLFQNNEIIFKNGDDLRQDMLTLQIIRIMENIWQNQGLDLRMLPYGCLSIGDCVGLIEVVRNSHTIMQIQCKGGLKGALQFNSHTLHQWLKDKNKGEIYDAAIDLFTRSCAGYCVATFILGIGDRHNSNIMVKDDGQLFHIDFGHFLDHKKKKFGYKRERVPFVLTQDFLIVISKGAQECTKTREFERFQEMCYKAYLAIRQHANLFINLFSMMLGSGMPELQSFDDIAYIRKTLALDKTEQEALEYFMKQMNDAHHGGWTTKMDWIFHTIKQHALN
# Procedure, shortened: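 Recombinant human PI3Kα with fluorescent substrate, 1 h, product separated by electrophoretic mobility shift; 25 uM duplicate screen, hits (e.g., 30% inhibition) retested singly up to 50 uM; loss of signal vs DMSO.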
# [2] = biological target: human Phosphodiesterase 10 (PDE10), PDE10A (gene 10846) (UniProt Q9Y233); test: NVS_ENZ_hPDE10: NovaScreen (NVS) Enzymatic Assay for human Phosphodiesterase 10 (PDE10) (AID 2283195)
# Chain of human Phosphodiesterase 10 (PDE10), PDE10A (gene 10846) (Q9Y233 whole entry, looked up): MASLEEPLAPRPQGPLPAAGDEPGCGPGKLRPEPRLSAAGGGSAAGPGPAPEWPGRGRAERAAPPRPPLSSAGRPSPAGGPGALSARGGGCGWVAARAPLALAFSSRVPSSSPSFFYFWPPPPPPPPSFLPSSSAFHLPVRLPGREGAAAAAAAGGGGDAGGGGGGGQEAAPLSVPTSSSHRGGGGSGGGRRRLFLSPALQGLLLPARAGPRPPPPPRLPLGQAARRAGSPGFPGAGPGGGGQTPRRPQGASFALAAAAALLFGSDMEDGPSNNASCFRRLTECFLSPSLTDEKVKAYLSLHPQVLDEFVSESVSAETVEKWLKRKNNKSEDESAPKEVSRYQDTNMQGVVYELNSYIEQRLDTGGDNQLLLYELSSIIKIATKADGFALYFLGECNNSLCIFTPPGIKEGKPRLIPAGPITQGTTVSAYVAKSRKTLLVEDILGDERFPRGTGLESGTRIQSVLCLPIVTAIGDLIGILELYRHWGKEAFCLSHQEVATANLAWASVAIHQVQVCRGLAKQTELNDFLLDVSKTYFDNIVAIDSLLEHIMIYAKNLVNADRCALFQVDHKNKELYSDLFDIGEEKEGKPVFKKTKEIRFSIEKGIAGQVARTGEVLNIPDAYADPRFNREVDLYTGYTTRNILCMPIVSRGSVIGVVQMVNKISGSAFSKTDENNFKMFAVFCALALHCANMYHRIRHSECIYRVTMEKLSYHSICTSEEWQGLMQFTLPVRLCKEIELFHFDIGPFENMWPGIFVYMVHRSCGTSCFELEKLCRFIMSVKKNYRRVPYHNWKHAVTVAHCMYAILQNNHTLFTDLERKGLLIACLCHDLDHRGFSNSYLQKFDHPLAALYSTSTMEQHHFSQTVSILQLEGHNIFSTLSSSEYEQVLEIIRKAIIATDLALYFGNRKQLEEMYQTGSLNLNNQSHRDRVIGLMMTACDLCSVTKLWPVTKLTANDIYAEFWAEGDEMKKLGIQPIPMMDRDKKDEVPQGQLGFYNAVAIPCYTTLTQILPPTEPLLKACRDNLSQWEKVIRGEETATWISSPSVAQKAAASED
# Procedure, shortened: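 Fluorescence/mobility-shift readout of PDE10A enzyme activity, taken 1 h post-dosing. Primary screen in duplicate at 25 uM; actives (e.g. ≥30% inhibition) retested as singleton concentration-response, top concentration 50 uM.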
# [3] = biological target: Tyrosine-protein phosphatase non-receptor type 13 (Homo sapiens) (UniProt Q12923); test: NVS_ENZ_hPTPN13: NovaScreen (NVS) Enzymatic Assay for human Protein Tyrosine Phosphatase Non-receptor Type 13 (PTPN13) (AID 2283205)
# Procedure, shortened: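 Cell-free assay of recombinant human PTPN13 with a fluorescent substrate, product separated by electrophoretic mobility shift and read 0.5 h after dosing. Primary screen at 25 uM in duplicate, then concentration-response up to 50 uM. Loss of signal fitted against DMSO.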
# [4] = biological target: Tyrosine-protein phosphatase non-receptor type 14 (Homo sapiens) (UniProt Q15678); test: NVS_ENZ_hPTPN14: NovaScreen (NVS) Enzymatic Assay for human Protein Tyrosine Phosphatase Non-receptor Type 14 (PTPN14) (AID 2283206)
# Procedure, shortened: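 Cell-free recombinant human PTPN14 with fluorescent substrate, read 0.5 h after dosing by fluorescence and electrophoretic mobility shift separating substrate from product. Primary screen at 25 uM in duplicate; hits run to 50 uM maximum; loss of signal versus DMSO.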
# [5] = biological target: human Protein Tyrosine Phosphatase Receptor Type F (PTPRF), PTPRF (gene 5792) (UniProt P10586); test: NVS_ENZ_hPTPRF: NovaScreen (NVS) Enzymatic Assay for human Protein Tyrosine Phosphatase Receptor Type F (PTPRF) (AID 2283213)
# Procedure, shortened: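 Cell-free fluorescence enzyme assay with recombinant protein and substrate; product separated by electrophoretic mobility shift. Read 1 h after dosing, single 25 uM duplicate screen, then concentration-response up to 50 uM; loss of signal vs DMSO.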
# [6] = biological target: human Protein Tyrosine Phosphatase Receptor Type M (PTPRM), PTPRM (gene 5797) (UniProt P28827); test: NVS_ENZ_hPTPRM: NovaScreen (NVS) Enzymatic Assay for human Protein Tyrosine Phosphatase Receptor Type M (PTPRM) (AID 2283215)
# Chain of human Protein Tyrosine Phosphatase Receptor Type M (PTPRM), PTPRM (gene 5797) (P28827 whole entry, looked up): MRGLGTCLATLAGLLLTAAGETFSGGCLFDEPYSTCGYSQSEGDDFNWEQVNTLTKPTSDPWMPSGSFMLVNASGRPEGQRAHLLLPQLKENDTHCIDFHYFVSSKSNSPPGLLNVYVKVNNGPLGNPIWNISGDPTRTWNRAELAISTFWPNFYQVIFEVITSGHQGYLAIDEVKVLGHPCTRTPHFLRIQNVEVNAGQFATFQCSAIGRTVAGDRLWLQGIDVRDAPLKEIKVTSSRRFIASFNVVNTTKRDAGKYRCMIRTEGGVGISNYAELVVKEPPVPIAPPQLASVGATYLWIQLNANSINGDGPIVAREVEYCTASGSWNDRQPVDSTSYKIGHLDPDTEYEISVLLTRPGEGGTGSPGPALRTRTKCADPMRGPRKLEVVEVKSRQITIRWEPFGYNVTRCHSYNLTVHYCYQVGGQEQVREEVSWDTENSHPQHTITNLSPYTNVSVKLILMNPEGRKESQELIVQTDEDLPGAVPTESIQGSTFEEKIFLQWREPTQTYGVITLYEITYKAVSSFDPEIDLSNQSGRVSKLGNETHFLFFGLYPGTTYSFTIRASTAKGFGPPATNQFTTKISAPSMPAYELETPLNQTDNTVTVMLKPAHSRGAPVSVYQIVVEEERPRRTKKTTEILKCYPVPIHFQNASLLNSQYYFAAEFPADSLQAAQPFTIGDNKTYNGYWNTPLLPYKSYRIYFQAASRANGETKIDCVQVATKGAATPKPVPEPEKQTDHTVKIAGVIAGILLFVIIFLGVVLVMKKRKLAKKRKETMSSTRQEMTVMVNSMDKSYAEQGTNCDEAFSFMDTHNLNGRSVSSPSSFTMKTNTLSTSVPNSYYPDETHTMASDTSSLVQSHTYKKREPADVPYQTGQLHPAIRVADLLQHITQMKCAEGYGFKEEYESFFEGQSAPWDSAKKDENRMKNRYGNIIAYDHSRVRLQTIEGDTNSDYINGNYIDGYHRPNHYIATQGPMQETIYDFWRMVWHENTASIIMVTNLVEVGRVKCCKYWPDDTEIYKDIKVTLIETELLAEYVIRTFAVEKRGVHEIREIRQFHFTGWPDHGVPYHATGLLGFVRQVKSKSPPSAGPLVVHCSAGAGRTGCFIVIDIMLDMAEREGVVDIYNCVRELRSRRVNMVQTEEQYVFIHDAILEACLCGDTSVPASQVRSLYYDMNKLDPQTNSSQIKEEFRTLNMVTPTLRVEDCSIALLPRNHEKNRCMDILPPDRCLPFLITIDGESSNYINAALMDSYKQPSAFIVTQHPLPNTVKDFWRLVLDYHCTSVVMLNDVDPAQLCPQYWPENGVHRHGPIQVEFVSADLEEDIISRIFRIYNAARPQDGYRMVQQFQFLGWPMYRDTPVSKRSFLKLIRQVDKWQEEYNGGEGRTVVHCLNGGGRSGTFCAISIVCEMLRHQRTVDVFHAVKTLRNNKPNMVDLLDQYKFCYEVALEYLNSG
# Procedure, shortened: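 Cell-free recombinant PTPRM with fluorogenic substrate; product separated from substrate by electrophoretic mobility shift and read by fluorescence, 1.33 h after dosing. Primary screen single concentration (25 uM) in duplicate; actives retested in concentration series; loss of signal versus DMSO.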
# [7] = biological target: human Sirtuin 3 (SIRT3), SIRT3 (gene 23410) (UniProt Q9NTG7); test: NVS_ENZ_hSIRT3: NovaScreen (NVS) Enzymatic Assay for human Sirtuin 3 (SIRT3) (AID 2283222)
# Procedure, shortened: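 Cell-free enzyme assay with recombinant protein and fluorescent substrate, product separated by electrophoretic mobility shift; read 1 hour after dosing. Screened in duplicate at 25 uM, then singleton concentration-response up to 50 uM; loss of signal versus DMSO.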
# [8] = biological target: rabbit Imidazoline 2 Central (I2C), CKB (gene 100009085) (UniProt P00567); test: NVS_ENZ_rabI2C: NovaScreen (NVS) Enzymatic Assay for rabbit Imidazoline 2 Central (I2C) (AID 2283228)
# Chain of rabbit Imidazoline 2 Central (I2C), CKB (gene 100009085) (P00567 whole entry, looked up): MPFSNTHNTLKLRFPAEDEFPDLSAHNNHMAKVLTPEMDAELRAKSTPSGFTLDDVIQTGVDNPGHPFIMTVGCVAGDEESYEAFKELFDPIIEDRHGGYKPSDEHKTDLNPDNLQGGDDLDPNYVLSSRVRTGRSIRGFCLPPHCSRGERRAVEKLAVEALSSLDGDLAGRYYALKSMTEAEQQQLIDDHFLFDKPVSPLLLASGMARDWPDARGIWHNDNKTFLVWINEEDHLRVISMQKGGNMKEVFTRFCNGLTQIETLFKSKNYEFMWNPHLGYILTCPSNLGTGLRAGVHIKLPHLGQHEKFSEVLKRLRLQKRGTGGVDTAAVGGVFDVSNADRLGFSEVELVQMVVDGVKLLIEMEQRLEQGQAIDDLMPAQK
# Procedure, shortened: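 Rabbit brain membranes, cell-free; readout by filter-based scintillation counting 1.5 hours after dosing, loss of signal vs DMSO. Initial duplicate test at 25 uM, then concentration-response with 50 uM top concentration.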
# [9] = biological target: bovine Dopamine Receptor (DR), Non-selective Binding, DRD1 (gene 281125) (UniProt Q95136); test: NVS_GPCR_bDR_NonSelective: NovaScreen (NVS) G Protein-Coupled Receptor Assay for bovine Dopamine Receptor (DR), Non-selective Binding (AID 2283241)
# Chain of bovine Dopamine Receptor (DR), Non-selective Binding, DRD1 (gene 281125) (Q95136 whole entry, looked up): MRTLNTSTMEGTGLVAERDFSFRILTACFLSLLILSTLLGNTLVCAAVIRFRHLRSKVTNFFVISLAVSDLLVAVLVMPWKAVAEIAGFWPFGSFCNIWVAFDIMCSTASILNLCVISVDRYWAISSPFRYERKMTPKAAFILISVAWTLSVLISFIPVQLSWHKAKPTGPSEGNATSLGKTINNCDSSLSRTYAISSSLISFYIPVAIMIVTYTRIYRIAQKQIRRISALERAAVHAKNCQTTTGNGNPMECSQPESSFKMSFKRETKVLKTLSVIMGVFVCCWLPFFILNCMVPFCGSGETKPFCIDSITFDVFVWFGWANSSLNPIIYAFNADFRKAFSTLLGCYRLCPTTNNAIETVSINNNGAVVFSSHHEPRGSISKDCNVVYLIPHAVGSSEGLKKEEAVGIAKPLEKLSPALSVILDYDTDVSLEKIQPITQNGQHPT
# Procedure, shortened: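 Bovine striatal membranes; radioligand displacement read by filtration and scintillation counting 1 h after dosing, loss of signal vs DMSO. Screened in duplicate at 25 uM, then concentration-response for hits.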
# [10] = NVS_GPCR_bNPY_NonSelective: NovaScreen (NVS) G Protein-Coupled Receptor Assay for bovine Neuropeptide Y (NPY) Receptor, Non-selective Binding (AID 2283245)
# Procedure, shortened: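 Bovine hippocampal membranes incubated 1 hour with radioligand and test chemical. Bound ligand measured by filter-based scintillation counting. Single-concentration screen at 25 uM in duplicate, then concentration-response up to 50 uM.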
# [11] = tested on: guinea pig Muscarinic, Peripheral (Mperiperal) Receptor, Non-selective Binding, gene 100379235; test: NVS_GPCR_gMPeripheral_NonSelective: NovaScreen (NVS) G Protein-Coupled Receptor Assay for guinea pig Muscarinic, Peripheral (Mperiperal) Receptor, Non-selective Binding (AID 2283250)
# Procedure, shortened: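 Guinea pig bladder membranes, radioligand binding read 1 h after dosing by filter scintillation counting; loss of signal vs DMSO. Primary duplicate screen at 25 uM, then concentration-response up to 50 uM.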
# [12] = biological target: human SRC Proto-Oncogene, Non-receptor Tyrosine Kinase (SRC), SRC (gene 6714) (UniProt P12931); test: NVS_ENZ_hSRC: NovaScreen (NVS) Enzymatic Assay for human SRC Proto-Oncogene, Non-receptor Tyrosine Kinase (SRC) (AID 2283223)
# Procedure, shortened: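 Cell-free kinase activity assay with fluorescent substrate, product separated by electrophoretic mobility shift, read 1 h after dosing. Duplicate single point at 25 uM, then concentration-response up to 50 uM; loss of signal versus DMSO.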
# [13] = biological target: guinea pig Leukotriene D4 Receptor (LTD4), CYSLTR1 (gene 100135514) (UniProt Q2NNR5); test: NVS_GPCR_gLTD4: NovaScreen (NVS) G Protein-Coupled Receptor Assay for guinea pig Leukotriene D4 Receptor (LTD4) (AID 2283248)
# Chain of guinea pig Leukotriene D4 Receptor (LTD4), CYSLTR1 (gene 100135514) (Q2NNR5 whole entry, looked up): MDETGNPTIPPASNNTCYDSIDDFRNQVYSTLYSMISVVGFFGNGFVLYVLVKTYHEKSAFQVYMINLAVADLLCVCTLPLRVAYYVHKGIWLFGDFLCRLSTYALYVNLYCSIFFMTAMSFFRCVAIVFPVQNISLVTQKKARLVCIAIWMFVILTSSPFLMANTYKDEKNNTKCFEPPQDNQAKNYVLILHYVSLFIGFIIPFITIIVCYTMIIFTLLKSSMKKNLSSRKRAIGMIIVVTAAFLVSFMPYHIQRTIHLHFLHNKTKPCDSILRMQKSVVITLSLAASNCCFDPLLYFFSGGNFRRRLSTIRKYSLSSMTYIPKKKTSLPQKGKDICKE
# Procedure, shortened: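 Radioligand displacement on guinea pig lung membranes, 1 h incubation, filtration and scintillation counting; DMSO as negative control. Duplicate 25 uM primary screen, then singleton concentration-response up to 50 uM.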
# [14] = biological target: human Protein Tyrosine Phosphatase Non-receptor Type 1 (PTPN1), PTPN1 (gene 5770) (UniProt P18031); test: NVS_ENZ_hPTPN1: NovaScreen (NVS) Enzymatic Assay for human Protein Tyrosine Phosphatase Non-receptor Type 1 (PTPN1) (AID 2283201)
# Procedure, shortened: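 Cell-free fluorogenic-substrate activity assay on recombinant enzyme, read 1.33 h after dosing by fluorescence and electrophoretic mobility shift; loss of signal vs DMSO baseline. Primary screen in duplicate at 25 uM, hits then run in concentration-response up to 50 uM.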
# [15] = biological target: Tyrosine-protein phosphatase non-receptor type 11 (Homo sapiens) (UniProt Q06124); test: NVS_ENZ_hPTPN11: NovaScreen (NVS) Enzymatic Assay for human Protein Tyrosine Phosphatase Non-receptor Type 11 (PTPN11) (AID 2283202)
# Procedure, shortened: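 Recombinant human PTPN11 activity on a fluorescent substrate, with substrate/product separated by electrophoretic mobility shift; read 0.5 h after dosing, loss of signal vs DMSO. Duplicate 25 uM screen, then concentration-response up to 50 uM.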
# [16] = biological target: human Sirtuin 2 (SIRT2), SIRT2 (gene 22933) (UniProt Q8IXJ6); test: NVS_ENZ_hSIRT2: NovaScreen (NVS) Enzymatic Assay for human Sirtuin 2 (SIRT2) (AID 2283217)
# Procedure, shortened: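 Cell-free recombinant human SIRT2, fluorescent substrate with product separated by electrophoretic mobility shift, 1 hr. Screened in duplicate at 25 uM; hits rerun singly in concentration-response up to 50 uM, relative to DMSO.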
# [17] = biological target: human Sirtuin 1 (SIRT1), SIRT1 (gene 23411) (UniProt Q96EB6); test: NVS_ENZ_hSIRT1: NovaScreen (NVS) Enzymatic Assay for human Sirtuin 1 (SIRT1) (AID 2283219)
# Procedure, shortened: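 Cell-free recombinant SIRT1 with a fluorescent substrate; substrate and product separated by electrophoretic mobility shift and read by fluorescence intensity, 1 h after dosing. Primary screen at 25 uM in duplicate; hits re-run in concentration-response up to 50 uM, relative to DMSO.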
# [18] = biological target: human Tropomyosin Receptor Kinase A (TRKA), NTRK1 (gene 4914) (UniProt P04629); test: NVS_ENZ_hTrkA: NovaScreen (NVS) Enzymatic Assay for human Tropomyosin Receptor Kinase A (TRKA) (AID 2283224)
# Procedure, shortened: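 Recombinant human TrkA activity read after 1 h by fluorescence with electrophoretic mobility shift separating substrate and product. Primary screen in duplicate at 25 uM; actives were rerun in concentration-response up to 50 uM. Loss of signal versus DMSO.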
# [19] = biological target: human Vascular Endothelial Growth Factor Receptor 2 (VEGFR2), KDR (gene 3791) (UniProt P35968); test: NVS_ENZ_hVEGFR2: NovaScreen (NVS) Enzymatic Assay for human Vascular Endothelial Growth Factor Receptor 2 (VEGFR2) (AID 2283230)
# Procedure, shortened: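 Cell-free recombinant VEGFR2 kinase, fluorescent substrate with electrophoretic mobility-shift separation; read 1 h after dosing. Screened at 25 uM in duplicate, hits to concentration-response up to 50 uM; loss-of-signal versus DMSO.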
# [20] = biological target: human Protein Tyrosine Phosphatase Non-receptor Type 6 (PTPN6), PTPN6 (gene 5777) (UniProt P29350); test: NVS_ENZ_hPTPN6: NovaScreen (NVS) Enzymatic Assay for human Protein Tyrosine Phosphatase Non-receptor Type 6 (PTPN6) (AID 2283210)
# Procedure, shortened: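 Cell-free assay with recombinant PTPN6 expressed in SF9 cells, fluorescent substrate, product separated from substrate by electrophoretic mobility shift; read 1.33 hours after dosing. Primary screen in duplicate at 25 uM, actives retested in concentration series; DMSO baseline.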
smiles,measurement,setting,value
C=CC(=O)OCCCCCC,outcome,[1],inactive
CC/C(=C(\c1ccccc1)c1ccc(OCCN(C)C)cc1)c1ccccc1,AC50,[2],22.9 µM (active)
same,AC50,[1],16.1 µM (active)
same,AC50,[3],12.1 µM (active)
same,outcome,[4],inactive
same,outcome,[5],inactive
same,AC50,[6],13.9 µM (active)
same,outcome,[7],inactive
same,outcome,[8],inactive
same,outcome,[9],inactive
same,AC50,[10],22.9 µM (active)
same,AC50,[11],19.1 µM (active)
C#C[C@]1(O)CC[C@H]2[C@@H]3CCc4cc(O)ccc4[C@H]3CC[C@@]21C,AC50,[12],38.4 µM (active)
same,outcome,[13],inactive
COc1ccccc1NC(=O)CC(C)=O,AC50,[2],7.87 µM (active)
OCCCO,AC50,[2],16.1 µM (active)
CCC(CC)CO,outcome,[2],inactive
N#CCCNCCC#N,outcome,[2],inactive
Cc1ccc(C(C)(C)O)cc1,AC50,[1],25 µM (active)
O=[N+]([O-])c1cc(N(CCO)CCO)ccc1NCCO,outcome,[13],inactive
CC(CO)c1ccccc1 (stereo unspecified),outcome,[1],inactive
CCOC(=O)C(=O)OCC,outcome,[1],inactive
CC1(C)[C@H](C=C(Cl)Cl)[C@H]1C(=O)OCc1cccc(Oc2ccccc2)c1,AC50,[2],25 µM (active)
Brc1cc(Br)cc(Br)c1,outcome,[2],inactive
O=C(c1ccc(OCCN2CCCCC2)cc1)c1c(-c2ccc(O)cc2)sc2cc(O)ccc12,AC50,[2],25 µM (active)
same,AC50,[14],5.48 µM (active)
same,AC50,[15],28 µM (active)
same,AC50,[3],30.9 µM (active)
same,outcome,[4],inactive
same,AC50,[6],37.9 µM (active)
same,outcome,[16],inactive
same,AC50,[17],17.8 µM (active)
same,AC50,[7],17.4 µM (active)
same,AC50,[18],25 µM (active)
same,AC50,[8],10.3 µM (active)
same,AC50,[19],3.07 µM (active)
same,AC50,[9],1.02 µM (active)
same,AC50,[11],5.18 µM (active)
CCCCOCCOCCO,outcome,[20],inactive
O=C1OC2(c3ccc(O)cc3Oc3cc(O)ccc32)c2ccccc21,outcome,[1],inactive
same,outcome,[13],inactive
